According to the supplement of paper PMC7411054:
Where a name gives a salt, the structure may show the parent alone.

Columns and labels:
Conditions in all cases: treatment time: 24 h
[1] = test system: HepG2-GM130-SQSTM1; assay: lowest phenotypically active concentration; higher = less potent
Procedure, shortened: (§1)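 Fifteen reporter lines derived from A549, HepG2 and WPMY1 cells by gene editing, carrying BFP for segmentation plus GFP and RFP/FusionRed markers, were exposed to 0.3, 1, 3 or 9 µM for 24 h in four wells each and imaged live. Live-cell features from each well were normalised to solvent control wells. A well set counted as deviating when ≥3 of 4 wells lay beyond the 95th percentile of control Euclidean distances, and as reproducible when the median replicate Pearson correlation exceeded the 95th percentile of non-replicates. Phenotypic activity was assigned only when both criteria were met.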

[2] = test system: A549-ACTB-RAB5A; assay: phenotypically active (imaging signature differs from DMSO and reproducible) at any of 0.3-9 uM (binary (1 = active, 0 = inactive)); higher = active
Procedure, shortened: as §1

[3] = test system: A549-CANX-COX4; assay: as above
Procedure, shortened: as §1

[4] = test system: A549-GM130-SQSTM1; assay: as above
Procedure, shortened: as §1

[5] = test system: A549-TP53BP1-CLTA; assay: as above
Procedure, shortened: as §1

[6] = test system: A549-TUBA1B-RELA; assay: as above
Procedure, shortened: as §1

[7] = test system: HepG2-ACTB-RAB5A; assay: as above
Procedure, shortened: as §1

[8] = test system: HepG2-CANX-COX4; assay: as above
Procedure, shortened: as §1

[9] = test system: HepG2-GM130-SQSTM1; assay: as above
Procedure, shortened: as §1

[10] = test system: HepG2-TP53BP1-CLTA; assay: as above
Procedure, shortened: as §1

[11] = test system: HepG2-TUBA1B-RELA; assay: as above
Procedure, shortened: as §1

[12] = test system: WPMY1-ACTB-RAB5A; assay: as above
Procedure, shortened: as §1

[13] = test system: WPMY1-CANX-COX4; assay: as above
Procedure, shortened: as §1

[14] = test system: WPMY1-GM130-SQSTM1; assay: as above
Procedure, shortened: as §1

[15] = test system: WPMY1-TP53BP1-CLTA; assay: as above
Procedure, shortened: as §1

[16] = test system: WPMY1-TUBA1B-RELA; assay: as above
Procedure, shortened: as §1

[17] = test system: WPMY1-GM130-SQSTM1; assay: lowest phenotypically active concentration; higher = less potent
Procedure, shortened: as §1

[18] = test system: WPMY1-TP53BP1-CLTA; assay: as above
Procedure, shortened: as §1

[19] = test system: HepG2-ACTB-RAB5A; assay: as above
Procedure, shortened: as §1

[20] = test system: HepG2-CANX-COX4; assay: as above
Procedure, shortened: as §1

Row | Compound | lowest phenotypically active concentration [1] [µM] | phenotypically active [2] | phenotypically active [3] | phenotypically active [4] | phenotypically active [5] | phenotypically active [6] | phenotypically active [7] | phenotypically active [8] | phenotypically active [9] | phenotypically active [10] | phenotypically active [11] | phenotypically active [12] | phenotypically active [13] | phenotypically active [14] | phenotypically active [15] | phenotypically active [16] | lowest phenotypically active concentration [17] [µM] | lowest phenotypically active concentration [18] [µM] | lowest phenotypically active concentration [19] [µM] | lowest phenotypically active concentration [20] [µM]
1 | N#Cc1c(Oc2cccc(OS(=O)(=O)CCCC(F)(F)F)c2)cccc1C(F)(F)F | 9 | 0 (inactive) | 0 (inactive) | 0 (inactive) | 0 (inactive) | 0 (inactive) | 0 (inactive) | 0 (inactive) | 1 (active) | 0 (inactive) | 0 (inactive) | 0 (inactive) | 0 (inactive) | 0 (inactive) | 0 (inactive) | 0 (inactive) |  |  |  | 
2 | C[C@H](N)Cc1ccccc1 [dextroamphetamine] |  | 1 (active) | 0 (inactive) | 1 (active) |  | 1 (active) | 0 (inactive) | 0 (inactive) | 0 (inactive) |  | 0 (inactive) | 0 (inactive) | 0 (inactive) | 0 (inactive) |  | 0 (inactive) |  |  |  | 
3 | C[C@@H](CO)NC(=O)[C@@H]1C=C2c3cccc4[nH]cc(c34)C[C@H]2N(C)C1 [Ergobasine] | 9 | 0 (inactive) | 0 (inactive) | 1 (active) | 1 (active) | 0 (inactive) | 0 (inactive) | 0 (inactive) | 1 (active) | 0 (inactive) | 0 (inactive) | 0 (inactive) | 1 (active) | 1 (active) | 1 (active) | 0 (inactive) | 9 | 9 |  | 
4 | BrC1C(Br)C(Br)C(Br)C(Br)C1Br (stereo unspecified) [1,2,3,4,5,6-Hexabromocyclohexane] | 9 | 0 (inactive) | 0 (inactive) | 0 (inactive) | 0 (inactive) | 0 (inactive) | 0 (inactive) | 0 (inactive) | 1 (active) | 0 (inactive) | 0 (inactive) | 0 (inactive) | 0 (inactive) | 0 (inactive) | 0 (inactive) | 0 (inactive) |  |  |  | 
5 | C[C@@H]1NCCc2cc(O)c(O)cc21 [Salsolinol hydrobromide] |  | 0 (inactive) | 0 (inactive) | 0 (inactive) | 0 (inactive) | 0 (inactive) | 0 (inactive) | 0 (inactive) | 0 (inactive) | 0 (inactive) | 0 (inactive) | 0 (inactive) | 0 (inactive) | 1 (active) | 0 (inactive) | 0 (inactive) | 9 |  |  | 
6 | C[C@]1(C(=O)O)CCC[C@]2(C)c3cc(O)ccc3CC[C@@H]12 [Podocarpic acid] |  |  | 0 (inactive) |  | 0 (inactive) |  | 0 (inactive) | 0 (inactive) | 0 (inactive) | 0 (inactive) | 0 (inactive) | 0 (inactive) | 0 (inactive) | 0 (inactive) | 0 (inactive) | 0 (inactive) |  |  |  | 
7 | C/C=C(/C)C(=O)O[C@H]1CC[C@@]2(C)[C@@H]3CC[C@H]4[C@]5(O)C[C@H](O)[C@@]6(O)[C@@H](CN7C[C@@H](C)CC[C@H]7[C@@]6(C)O)[C@]5(O)C[C@@]42O[C@]13O [Veratrine] |  | 0 (inactive) | 0 (inactive) | 0 (inactive) | 0 (inactive) | 0 (inactive) | 0 (inactive) | 0 (inactive) | 0 (inactive) | 0 (inactive) | 1 (active) | 0 (inactive) | 0 (inactive) | 0 (inactive) | 0 (inactive) | 0 (inactive) |  |  |  | 
8 | C[C@]12CC[C@H](O)C[C@H]1CC[C@@H]1[C@@H]2CC[C@]2(C)[C@@H](C3=CC(=O)OC3)CC[C@]12O [Digitoxigenin] | ≤ 0.3 |  | 1 (active) |  | 1 (active) |  | 1 (active) | 1 (active) | 1 (active) | 1 (active) | 1 (active) | 1 (active) | 1 (active) | 1 (active) | 1 (active) | 1 (active) | 1 | ≤ 0.3 | ≤ 0.3 | ≤ 0.3
9 | C[C@H]1CCCC=C[C@@H]2C[C@H](O)C[C@H]2[C@H](O)C=CC(=O)O1 [brefeldin-a] | ≤ 0.3 |  | 1 (active) |  | 1 (active) |  | 1 (active) | 1 (active) | 1 (active) | 1 (active) | 1 (active) | 1 (active) | 1 (active) | 1 (active) | 1 (active) | 1 (active) | ≤ 0.3 | ≤ 0.3 | ≤ 0.3 | ≤ 0.3
10 | C[N+]12CCC(CC1)C(OC(=O)C(O)(c1ccccc1)c1ccccc1)C2 (stereo unspecified) [clidinium] |  |  | 0 (inactive) |  | 0 (inactive) |  | 0 (inactive) | 0 (inactive) | 0 (inactive) | 0 (inactive) | 0 (inactive) | 0 (inactive) | 0 (inactive) | 0 (inactive) | 0 (inactive) | 0 (inactive) |  |  |  | 
11 | CC[C@@H](C)C(=O)O[C@H]1[C@H](O)[C@H]2[C@@H](CN3C[C@@H](C)CC[C@H]3[C@@]2(C)O)C2C[C@]34O[C@]5(O)[C@@H](OC(=O)[C@](C)(O)CC)CC[C@@]3(C)[C@@H]5[C@@H](OC(C)=O)[C@@H](OC(C)=O)[C@H]4[C@@]21O (stereo partly specified) [Protoveratrine A] |  | 0 (inactive) | 0 (inactive) | 1 (active) | 0 (inactive) | 0 (inactive) | 0 (inactive) | 0 (inactive) | 0 (inactive) | 0 (inactive) | 0 (inactive) | 0 (inactive) | 0 (inactive) | 0 (inactive) | 0 (inactive) | 0 (inactive) |  |  |  | 
